The target in assay [1] is Lysosomal acid glucosylceramidase (Homo sapiens) (UniProt P04062). In words: Glucocerebrosidase-p2 (AID 348; in the data active = potency below about 10 µM; also: potency is read from the fitted curve at half-maximal effect). The conditions noted are these: purified GBA, blue fluorogenic substrate, 40 min. Put shortly: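 Compounds titrated from 0.6 nM upwards against 0.2 nM enzyme in pH 5.9 citric acid/KH2PO4, taurocholate, tween-20; blue fluorogenic substrate 80 uM, 40 min room temperature, stopped and read Ex 365/Em 440 for AC50.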
Sequence of Lysosomal acid glucosylceramidase (Homo sapiens) (P04062 whole entry, looked up): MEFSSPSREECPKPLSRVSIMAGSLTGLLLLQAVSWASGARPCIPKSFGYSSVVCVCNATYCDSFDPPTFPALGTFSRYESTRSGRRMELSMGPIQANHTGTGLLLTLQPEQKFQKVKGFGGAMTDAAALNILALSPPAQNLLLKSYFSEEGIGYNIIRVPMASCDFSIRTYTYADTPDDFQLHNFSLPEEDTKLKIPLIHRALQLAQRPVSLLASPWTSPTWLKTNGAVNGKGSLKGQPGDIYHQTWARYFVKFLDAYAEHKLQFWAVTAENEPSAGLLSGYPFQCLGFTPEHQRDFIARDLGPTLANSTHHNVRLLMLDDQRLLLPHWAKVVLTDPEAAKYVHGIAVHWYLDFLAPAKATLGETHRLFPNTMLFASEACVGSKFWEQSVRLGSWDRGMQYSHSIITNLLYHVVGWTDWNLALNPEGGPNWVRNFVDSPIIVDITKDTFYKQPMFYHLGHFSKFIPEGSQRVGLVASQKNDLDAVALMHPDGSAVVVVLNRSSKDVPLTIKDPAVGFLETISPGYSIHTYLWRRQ

A short description of assay [2]: AP1 Signaling Pathway (AID 357).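 Also: ME-180 reporter cells stimulated with EGF at its EC50 level; % is scaled to controls: 0 for no effect and ±100 for the full control effect.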 To be noted: ME-180 AP-1-bla reporter, EGF-induced, beta-lactamase ratio, 5 h; at 7.69 µM (top of the series) unless noted. Put shortly: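 Modulation of EGF-driven AP-1 transcription was assessed with a beta-lactamase reporter in ME-180 cells. Compound and EC50 EGF were co-incubated 5 hours at 37 °C before 2.5-hour CCF4 loading at room temperature and dual-emission reading.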

Assay [3] addresses Cytochrome P450 1A2 (Homo sapiens) (UniProt P05177). In words: p450-cyp1a2 (AID 410; calls by dose curve; also: potency is read from the fitted curve at half-maximal effect). The conditions noted are these: recombinant CYP1A2, luciferin-ME demethylation, luminescence; series mostly up to 11.4 µM. Put shortly:
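Luminescent readout of luciferin formed from Luciferin-ME by human CYP1A2; data normalized against complete inhibition by 57 uM furafylline. Enzyme 20nM, substrate 100uM at Km, 100mM KPO4 buffer, 60 min reaction at room temperature.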

Assay [4] in a line: NFAT Signaling Pathway (AID 444).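 Also: carbachol stimulus at about its EC50 of 1 µM final; % is scaled to controls: 0 for no effect and ±100 for the full control effect.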 To be noted: Jurkat NFAT-bla M1, carbachol, beta-lactamase ratio, 5 h; at 7.69 µM (top of the series) unless noted. Put shortly: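 Jurkat cells carrying an NFAT-driven β-lactamase reporter and co-transfected muscarinic M1 receptor were treated with compound plus carbachol (1 uM final, an EC50 level) for 5 h at 37 °C. CCF4 loading followed for 1 h at RT; 460/530 nm ratio gave %activity.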

Assay [5] can be described thus: Stat Signaling Pathway (AID 446).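 Also: ME-180 cervical cancer cells given 40 pM IL-6 alongside compound; SIE-controlled beta-lactamase reporter measured as 460/530 nm FRET emission ratio; % is scaled to controls: 0 for no effect and ±100 for the full control effect.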 To be noted: ME-180 SIE beta-lactamase reporter, IL-6 stimulated, 5 h; at 7.69 µM (top of the series) unless noted. Summed up:
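ME-180 cells carrying a SIE-driven beta-lactamase reporter are stimulated with 40 pM IL-6 for 5 h at 37C in the presence of compound. The 460/530 nm FRET substrate ratio is read after 2.5 h at RT. Data are normalised to 300 pM IL-6 and to 125 nM JAK inhibitor controls.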

Assay [6] concerns the target Glucocorticoid receptor (Homo sapiens) (UniProt P04150). In words: GR-GFP Redistribution (AID 450;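 active = compounds whose dose series gives a full or clear partial fitted curve of increased nuclear translocation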; also: potency is read from the fitted curve at half-maximal effect). To be noted: U2OS GR-GFP nuclear translocation, laser cytometry, 2 h.
Assay [7] shares this target. The assay can be described thus: GR-EFC Redistribution (AID 451; calls by dose curve; also: potency is read from the fitted curve at half-maximal effect). To be noted: CHO-K1 GR-EFC translocation, beta-gal luminescence, 2 h. Summed up: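 CHO-K1 cells stably expressing nuclear-localized β-gal enzyme acceptor and GR fused C-terminally to the enzyme donor fragment; ligand-driven nuclear translocation restores β-gal by complementation. Compounds titrated up to 46 uM final, 2 h at 37 °C; luminescence read.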

Assay [8] has as its target Mitogen-activated protein kinase 10 (Mus musculus) (UniProt Q61831). In words: JNK3 AlphaScreen Assay (AID 530).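 Also: kinase came from lysate of stimulated human HepG2 cells; signal reports phosphorylation of biotinylated GST-cJun 1-79 at Ser73 with 10 µM ATP; % is scaled to controls: 0 for no effect and ±100 for the full control effect.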 The conditions noted are these: JNK3 lysate, c-Jun phosphorylation; series mostly up to 11.4 µM. Put shortly: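 Inhibitors reduce antibody binding to phosphorylated biotin-cJun, lowering AlphaScreen luminescence. Lysates from HepG2 cells pre-activated by IL-1beta plus TNF-alpha supplied JNK3; compounds were titrated.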
For orientation: Bead proximity is the source of the signal in Alpha formats.

Assay [9] addresses 3',5'-cyclic-AMP phosphodiesterase 4B (Homo sapiens) (UniProt Q07343). In words: qHTS Assay for Inhibitors of PDE-IV (AID 607; active = well fitted activation curve with a large enough effect in the main read-out, with a control signal flat, not every such curve was filed as active; also: % of control where 0% means no effect). To be noted: HEK293 ACTOne CNG channel cells, membrane potential fluorescence; series mostly up to 22.9 µM. Put shortly: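 HEK293 ACTOne cells with CNG channel (1000/well), endogenous PDE4; membrane potential dye, compounds up to 22.9 uM final. Fluorescence Ex 535/Em 590; RO 20-1724 (100 uM final) as reference.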
On the technique in general: qHTS replaces the single test concentration by a dilution series.

A short description of assay [10]: qHTS Assay for Identification of Small Molecule Agonists for Hypoxia Response Element Signaling Pathway (AID 914; active = well fitted activation curve with a large enough effect in the signal ratio, with a control signal flat, not every such curve was filed as active; the % refers to the signal ratio; also: % of control where 0% means no effect). The conditions noted are these: ME-180 (cervical carcinoma) HRE-bla reporter, beta-lactamase ratio, CoCl2, 17 h; activation: active compounds read high. Put shortly:
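Compounds in a titration series were added to ME-180 reporter cells alongside an EC50 level of CoCl2. After 17 hours, beta-lactamase activity was read as the 460nm/530nm emission ratio of CCF4, giving AC50 values.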

The target in assay [11] is Cytochrome P450 2C9 (Homo sapiens) (UniProt P11712). The assay can be described thus: qHTS Assay for Inhibitors and Substrates of Cytochrome P450 2C9 (AID 883; active = well fitted curve in the direction sought with a large enough effect; an effect the other way counts as inactive or inconclusive; also: potency is read from the fitted curve at half-maximal effect; nearly all actives have a fitted effect of over 60% in size). The conditions noted are these: recombinant CYP2C9, luciferin-H luminescence, 60 min; series mostly up to 11.4 µM. Summed up: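 A luminogenic readout tracked human CYP2C9 (10nM) converting deoxyluciferin (100uM, at KM) in 25mM KPO4 during 60 min at 37C with regenerated NADPH. Values normalized to 57uM sulphaphenazole as complete inhibition.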
Sequence of Cytochrome P450 2C9 (Homo sapiens) (P11712 whole entry, looked up): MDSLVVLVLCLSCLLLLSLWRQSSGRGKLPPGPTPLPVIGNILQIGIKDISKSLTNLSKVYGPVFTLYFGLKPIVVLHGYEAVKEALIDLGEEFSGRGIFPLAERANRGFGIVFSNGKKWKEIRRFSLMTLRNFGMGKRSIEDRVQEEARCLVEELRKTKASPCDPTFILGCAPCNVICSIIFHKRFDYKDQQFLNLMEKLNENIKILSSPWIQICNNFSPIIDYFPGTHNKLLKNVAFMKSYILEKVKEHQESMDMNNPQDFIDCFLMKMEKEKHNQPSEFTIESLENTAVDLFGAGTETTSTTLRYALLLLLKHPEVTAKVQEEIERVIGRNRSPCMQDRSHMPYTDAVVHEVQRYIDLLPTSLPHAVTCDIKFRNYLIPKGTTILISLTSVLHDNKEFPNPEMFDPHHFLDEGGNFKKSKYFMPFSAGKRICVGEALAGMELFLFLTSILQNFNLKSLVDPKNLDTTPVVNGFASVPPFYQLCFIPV

Assay [12] concerns the target Cytochrome P450 3A4 (Homo sapiens) (UniProt P08684). The assay can be described thus: qHTS Assay for Activators of Cytochrome P450 3A4 (AID 885; active = well fitted curve in the direction sought with a large enough effect; an effect the other way counts as inactive or inconclusive; also: nearly all actives have a fitted effect of over 65% in size). The conditions noted are these: recombinant CYP3A4, Luciferin-PPXE luminescence, 60 min; series mostly up to 11.4 µM. Put shortly:
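Human CYP3A4 (20 nM) with Luciferin-PPXE at 25 uM (its KM) in 200 mM KPO4; 10 min compound preincubation, then NADPH regeneration and 60 min reaction at RT. Luciferin read by luminescence; normalized to 57 uM ketoconazole full inhibition.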

Assay [13] has as its target Cytochrome P450 2C19 (Homo sapiens) (UniProt P33261). In words: qHTS Assay for Inhibitors and Substrates of Cytochrome P450 2C19 (AID 899; active = well fitted curve in the direction sought with a large enough effect; an effect the other way counts as inactive or inconclusive; also: potency is read from the fitted curve at half-maximal effect; nearly all actives have a fitted effect of over 60% in size). To be noted: recombinant CYP2C19, luciferin-H EGE luminescence; series mostly up to 11.4 µM. Summed up:
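NADPH-dependent conversion of Luciferin-H EGE (10uM, at KM) by 5nM enzyme in 50mM KPO4, 60 min at 37C following 10 min compound preincubation. Stopped with luciferin detection buffer; luminescence read after 20 min.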

The target in assay [14] is Cytochrome P450 3A4 (Homo sapiens) (UniProt P08684). The assay can be described thus: qHTS Assay for Inhibitors and Substrates of Cytochrome P450 3A4 (AID 884; active = well fitted curve in the direction sought with a large enough effect; an effect the other way counts as inactive or inconclusive; also: potency is read from the fitted curve at half-maximal effect; nearly all actives have a fitted effect of over 50% in size). To be noted: recombinant CYP3A4, Luciferin-PPXE luminescence; series mostly up to 57.1 µM. Put shortly:
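20 nM human CYP3A4 with 25 uM Luciferin-PPXE (at KM) in 200 mM KPO4, preincubated 10 min with compound; NADPH regeneration started a 60 min RT reaction. Luciferin detected by luminescence, normalized to 57 uM ketoconazole as full inhibition.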

Assay [15] concerns the target Cytochrome P450 2D6 (Homo sapiens) (UniProt P10635). The assay can be described thus: qHTS Assay for Inhibitors and Substrates of Cytochrome P450 2D6 (AID 891; active = well fitted curve in the direction sought with a large enough effect; an effect the other way counts as inactive or inconclusive; also: potency is read from the fitted curve at half-maximal effect; nearly all actives have a fitted effect of over 60% in size). The conditions noted are these: recombinant CYP2D6, luciferin-ME EGE luminescence; series mostly up to 11.4 µM. Summed up:
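Human CYP2D6 (5 nM) with 30 uM Luciferin-ME EGE (at Km) in 100 mM KPO4, compound preincubated 10 min, then NADPH regeneration system for 60 min at room temperature. Luciferin read by luminescence; normalized to 1.43 uM quinidine.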

Seven compounds from PubChem BioAssay (NCATS) can be followed below.

Molecules are shown by their SMILES. Values without a mark were called inactive. Records with an inconclusive call do not appear. The source made the active and inactive calls. Unless noted, calls follow the shape of the dose curve; as a rule, active = well fitted curve in either direction with a large enough effect (not every such curve was filed as active); inconclusive = small, poorly fitted or top-dose-only effect, or another doubt; inactive = flat fitted curve, though single readings scatter.

Sequence of Cytochrome P450 3A4 (Homo sapiens) (P08684 whole entry, looked up): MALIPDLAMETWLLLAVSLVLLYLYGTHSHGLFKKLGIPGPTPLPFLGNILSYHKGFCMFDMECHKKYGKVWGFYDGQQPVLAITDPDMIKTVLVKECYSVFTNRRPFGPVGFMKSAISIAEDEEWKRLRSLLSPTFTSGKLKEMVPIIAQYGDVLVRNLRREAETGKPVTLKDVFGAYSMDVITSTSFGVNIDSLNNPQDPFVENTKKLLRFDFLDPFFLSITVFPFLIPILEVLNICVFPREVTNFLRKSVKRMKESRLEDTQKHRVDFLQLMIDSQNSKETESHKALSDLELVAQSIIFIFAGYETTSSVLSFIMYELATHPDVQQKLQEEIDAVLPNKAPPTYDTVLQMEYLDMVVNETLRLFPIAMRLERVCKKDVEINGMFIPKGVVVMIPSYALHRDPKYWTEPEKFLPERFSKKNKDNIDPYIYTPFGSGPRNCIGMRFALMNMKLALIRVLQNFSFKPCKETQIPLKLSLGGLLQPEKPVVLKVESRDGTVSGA
Sequence of 3',5'-cyclic-AMP phosphodiesterase 4B (Homo sapiens) (Q07343 whole entry, looked up): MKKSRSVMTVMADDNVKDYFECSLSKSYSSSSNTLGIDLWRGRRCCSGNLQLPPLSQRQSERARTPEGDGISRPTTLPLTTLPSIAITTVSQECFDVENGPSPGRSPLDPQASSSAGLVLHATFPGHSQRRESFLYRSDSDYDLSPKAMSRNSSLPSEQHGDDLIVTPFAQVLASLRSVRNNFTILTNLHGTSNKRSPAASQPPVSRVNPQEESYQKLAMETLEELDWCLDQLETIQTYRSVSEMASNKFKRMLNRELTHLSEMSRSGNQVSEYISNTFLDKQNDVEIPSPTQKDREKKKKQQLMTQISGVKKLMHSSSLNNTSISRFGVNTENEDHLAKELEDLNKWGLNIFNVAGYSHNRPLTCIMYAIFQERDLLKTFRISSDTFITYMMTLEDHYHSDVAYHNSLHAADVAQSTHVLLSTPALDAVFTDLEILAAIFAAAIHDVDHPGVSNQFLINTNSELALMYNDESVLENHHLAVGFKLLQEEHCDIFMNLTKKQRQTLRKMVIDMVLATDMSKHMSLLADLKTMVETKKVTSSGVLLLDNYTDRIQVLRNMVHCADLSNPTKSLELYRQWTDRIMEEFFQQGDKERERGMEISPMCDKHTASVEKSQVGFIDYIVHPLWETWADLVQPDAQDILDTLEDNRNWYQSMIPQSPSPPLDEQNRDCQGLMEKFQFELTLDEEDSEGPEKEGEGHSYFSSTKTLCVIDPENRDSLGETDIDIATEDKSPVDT
Sequence of Glucocorticoid receptor (Homo sapiens) (P04150 whole entry, looked up, the tested form may be a part): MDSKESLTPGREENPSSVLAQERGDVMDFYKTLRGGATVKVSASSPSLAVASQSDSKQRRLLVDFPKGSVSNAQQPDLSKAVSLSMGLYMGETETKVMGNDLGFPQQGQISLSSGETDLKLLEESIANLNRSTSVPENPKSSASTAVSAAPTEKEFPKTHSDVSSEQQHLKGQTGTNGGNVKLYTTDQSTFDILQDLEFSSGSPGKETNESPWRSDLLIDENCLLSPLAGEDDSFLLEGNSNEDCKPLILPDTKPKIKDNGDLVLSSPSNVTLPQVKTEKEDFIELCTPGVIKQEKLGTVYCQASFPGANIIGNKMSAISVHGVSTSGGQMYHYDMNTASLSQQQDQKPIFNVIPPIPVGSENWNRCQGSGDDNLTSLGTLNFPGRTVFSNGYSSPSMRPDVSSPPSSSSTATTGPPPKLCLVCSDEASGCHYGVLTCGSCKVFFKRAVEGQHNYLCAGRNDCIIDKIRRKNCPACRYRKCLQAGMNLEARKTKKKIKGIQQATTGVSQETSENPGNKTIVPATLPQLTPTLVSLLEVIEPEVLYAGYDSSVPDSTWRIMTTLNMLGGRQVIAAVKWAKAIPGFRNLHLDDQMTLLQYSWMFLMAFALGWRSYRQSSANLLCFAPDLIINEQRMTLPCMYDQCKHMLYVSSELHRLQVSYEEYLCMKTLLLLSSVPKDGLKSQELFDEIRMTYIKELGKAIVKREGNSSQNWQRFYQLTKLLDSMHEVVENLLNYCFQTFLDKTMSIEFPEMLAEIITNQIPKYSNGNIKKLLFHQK
Sequence of Cytochrome P450 1A2 (Homo sapiens) (P05177 whole entry, looked up): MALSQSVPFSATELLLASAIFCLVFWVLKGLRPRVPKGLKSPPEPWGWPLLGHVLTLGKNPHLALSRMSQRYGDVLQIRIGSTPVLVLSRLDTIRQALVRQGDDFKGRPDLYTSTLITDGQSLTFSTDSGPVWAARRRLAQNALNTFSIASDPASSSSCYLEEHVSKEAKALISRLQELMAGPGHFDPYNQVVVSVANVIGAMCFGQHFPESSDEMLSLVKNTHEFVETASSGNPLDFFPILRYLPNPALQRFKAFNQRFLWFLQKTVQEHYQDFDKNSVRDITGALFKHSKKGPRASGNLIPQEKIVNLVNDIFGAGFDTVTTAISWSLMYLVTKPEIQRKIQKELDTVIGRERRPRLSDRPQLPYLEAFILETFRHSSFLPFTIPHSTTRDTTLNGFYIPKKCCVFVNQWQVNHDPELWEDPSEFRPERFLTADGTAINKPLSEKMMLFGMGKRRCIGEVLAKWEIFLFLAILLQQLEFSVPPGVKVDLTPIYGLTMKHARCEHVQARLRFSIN
Sequence of Cytochrome P450 2C19 (Homo sapiens) (P33261 whole entry, looked up): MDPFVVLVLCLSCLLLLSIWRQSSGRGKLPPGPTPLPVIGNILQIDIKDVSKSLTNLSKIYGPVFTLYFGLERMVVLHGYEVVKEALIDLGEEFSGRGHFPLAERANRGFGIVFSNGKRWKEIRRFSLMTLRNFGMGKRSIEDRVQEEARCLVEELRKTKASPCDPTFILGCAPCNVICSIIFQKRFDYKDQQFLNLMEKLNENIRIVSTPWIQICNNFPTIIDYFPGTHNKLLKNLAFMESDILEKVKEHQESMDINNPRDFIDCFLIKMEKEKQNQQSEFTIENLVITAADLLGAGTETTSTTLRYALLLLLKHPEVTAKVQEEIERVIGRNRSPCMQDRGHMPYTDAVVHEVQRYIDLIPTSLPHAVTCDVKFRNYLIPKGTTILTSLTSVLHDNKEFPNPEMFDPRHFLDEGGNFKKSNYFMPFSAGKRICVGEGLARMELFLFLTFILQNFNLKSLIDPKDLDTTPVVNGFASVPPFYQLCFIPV
Sequence of Cytochrome P450 2D6 (Homo sapiens) (P10635 whole entry, looked up): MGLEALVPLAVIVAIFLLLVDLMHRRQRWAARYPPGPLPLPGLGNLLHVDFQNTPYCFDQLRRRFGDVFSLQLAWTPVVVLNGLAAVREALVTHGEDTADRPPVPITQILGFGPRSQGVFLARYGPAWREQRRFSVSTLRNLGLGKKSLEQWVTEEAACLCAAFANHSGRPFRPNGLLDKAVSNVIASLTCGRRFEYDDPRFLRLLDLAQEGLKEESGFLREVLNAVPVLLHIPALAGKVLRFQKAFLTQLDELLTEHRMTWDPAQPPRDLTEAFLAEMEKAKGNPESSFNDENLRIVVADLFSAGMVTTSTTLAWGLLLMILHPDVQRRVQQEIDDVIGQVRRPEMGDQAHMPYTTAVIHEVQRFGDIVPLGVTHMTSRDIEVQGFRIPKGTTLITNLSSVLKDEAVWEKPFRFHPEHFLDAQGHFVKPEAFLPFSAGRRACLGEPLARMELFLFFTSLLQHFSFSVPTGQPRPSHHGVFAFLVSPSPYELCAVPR

As for `O=C(NCCO)c1ccc(Cl)cc1`, the Potency in assay [1] was more than 11.4 µM; in [3], 3.98 µM (active); in assay [6] it was more than 46 µM; in assay [7], more than 9.22 µM. The activity change, negative = inhibition in assay [2] was -0.923%; in [4], 9.91%. In addition, the activity, negative = inhibition in assay [5] was 15.2%. Also, the Potency entry in assay [8] and in assay [9] was “inactive” throughout. Moreover, in [10], the activation is 9.98%.

As to `COc1ccccc1CCn1c(=O)c(-c2ccccc2)nc2cncnc21`, the Potency was more than 11.4 µM in [1]; 1 µM (active) in assay [3]; more than 9.22 µM in assay [6]; more than 46 µM in assay [7]; 5.01 µM (active) in assay [11]; 0.631 µM (active) in assay [13]. In addition, the activity change, negative = inhibition in assay [2] is -5.11%; in assay [4] it was -9.96%. Further, the activity, negative = inhibition in assay [5] is -0.776%. The Potency result in assay [8] and in assay [12] was “inactive” each time.

Take `COCCn1c(=O)c(-c2cccs2)nc2cnc(Oc3ccc(OC)cc3)nc21`: the Potency is more than 11.4 µM in assay [1]; 2.51 µM (active) in assay [3]; more than 9.22 µM in [6]; more than 46 µM in assay [7]; 5.01 µM (active) in assay [11]; 0.794 µM (active) in assay [14]. For the same compound, the figures for the activity change, negative = inhibition in [2] and in [4] were -1.43% and 15.8%, respectively. In addition, the activity, negative = inhibition in assay [5] is 11.7%. Also, the Potency result in assay [9] and in assay [12] was “inactive” in each case.

On to `O=c1cnc2cnc(Oc3ccccc3)nc2n1CCc1ccccc1`, for which the Potency in assay [1] was more than 11.4 µM; in assay [3], 3.16 µM (active); in [6], more than 9.22 µM; in [7], more than 46 µM; in assay [11], 3.16 µM (active); in [13] it was 6.31 µM (active). The activity change, negative = inhibition in [2] is 6.02%; in assay [4], -28.7%. The activity, negative = inhibition in [5] was -4.75%. For the same compound, the Potency result in assay [8] is “inactive”.

With `Nc1c(S(=O)(=O)O)cc(Nc2cccc(S(N)(=O)=O)c2)c2c1C(=O)c1ccccc1C2=O`, the Potency in [1] is more than 11.4 µM; in assay [3] it was 3.98 µM (active); in assay [6], more than 46 µM; in assay [7], more than 9.22 µM; in assay [11], 3.16 µM (active). In addition, the activity change, negative = inhibition is 26% in assay [2] and -26.6% in assay [4]. Also, the activity, negative = inhibition in assay [5] was 2.62%. Moreover, the Potency result in assay [9] and in assay [12] was “inactive” in each case.

`O=C1c2ccccc2-c2ccc(NC(=O)[C@H]3CCCC[C@@H]3C(=O)O)cc21`: the Potency in assay [1] is more than 11.4 µM; in [3], 1 µM (active); in assay [6] it was more than 46 µM; in assay [7], more than 9.22 µM. Besides, the activity change, negative = inhibition in assay [2] was 9.83%; in assay [4], 13.7%. Also, the activity, negative = inhibition in [5] is 1.55%. Moreover, the Potency entry in assay [8] and in assay [9] was “inactive” throughout. In addition, the activation in assay [10] was -7.45%.

Regarding `CCCCn1cnc2c(c(CC#N)nn2-c2ccccc2)c1=N`, the Potency in assay [1] was more than 11.4 µM; in assay [3] it was 1 µM (active); in assay [6] it was more than 46 µM; in assay [7], more than 9.22 µM; in assay [15] it was 0.398 µM (active). The activity change, negative = inhibition was -12% in assay [2] and -1.01% in [4]. In addition, in assay [5], the activity, negative = inhibition is -0.662%. For the same compound, the Potency result in assay [8] was “inactive”. Further, in [10], the activation was 16.2%.
